In the antibiotic and cytotoxicity screens of Wong et al. (2023):
In all, about 39,000 compounds went through this assay and about 3,300 (8.5%) were called active. This is one part of a sample in which actives are shown more often than they occur.

system: HepG2; assay: cytotoxicity call (relative viability < 0.9); details: 10 µM

Compound	cytotoxicity call
C[C@H]1CN([C@@H](C)CO)S(=O)(=O)c2ccc(-c3cncnc3)cc2O[C@H]1CN(C)C(=O)Cc1ccccc1	inactive
Cn1c(=O)[nH]c(=O)c2[nH]cnc21	inactive
Cc1noc(C)c1NC(=O)Nc1ccc2c(c1)C(=O)N([C@H](C)CO)C[C@H](C)[C@H](CN(C)S(=O)(=O)c1cn(C)cn1)O2	inactive
C[C@@H]1CCCCO[C@@H](CN(C)S(C)(=O)=O)[C@@H](C)CN([C@H](C)CO)C(=O)c2cc(NS(=O)(=O)c3ccc(F)cc3)ccc2O1	inactive
CCC(=O)N(C)C[C@@H]1Oc2ncc(C#C[C@@H](C)O)cc2C(=O)N([C@H](C)CO)C[C@@H]1C	inactive
C[C@H](CO)N1C[C@H](C)[C@H](CN(C)Cc2ccc(C(=O)Nc3ccccc3N)cc2)Oc2ccc(NC(=O)Nc3ccccc3)cc2C1=O	inactive
Cl.NCCCC(N)C(=O)O (stereo not drawn)	active
C[C@@H]1CN([C@@H](C)CO)C(=O)c2cc(NC(=O)CCCCCC(=O)Nc3ccccc3N)ccc2O[C@@H]1CN(C)S(C)(=O)=O	inactive
C[C@@H]1CN([C@H](C)CO)C(=O)Cc2cc(NC(=O)Nc3ccc(C(F)(F)F)cc3)ccc2O[C@@H]1CN(C)CC1CCCCC1	active
Cc1ccc(S(=O)(=O)Nc2ccc3c(c2)C(=O)N([C@H](C)CO)C[C@@H](C)[C@H](CN(C)Cc2ccc4c(c2)OCO4)OCCCC[C@H](C)O3)cc1	active
O=S1(=O)CC=CC1	inactive
C[C@@H]1CN([C@@H](C)CO)C(=O)Cc2cc(NC(=O)c3ccncc3)ccc2O[C@@H]1CN(C)Cc1ccc(Oc2ccccc2)cc1	active
C[C@H](O)C#Cc1ccc2c(c1)O[C@H](CN(C)C(=O)c1ccncc1)[C@H](C)CN([C@@H](C)CO)S2(=O)=O	inactive
C[C@H]1CN([C@@H](C)CO)C(=O)c2cc(NC(=O)Cn3cnnn3)ccc2O[C@H]1CN(C)S(C)(=O)=O	inactive
CCC1OC(=O)C(C)C(OC2CC(C)(OC)C(O)C(C)O2)C(C)C(OC2OC(C)CC(N(C)C)C2O)C(C)(O)CC(C)CN(C)C(C)C(O)C1(C)O (stereo not drawn)	inactive
CC(C)CC#Cc1ccc2c(c1)O[C@@H](CN(C)C(=O)c1cccnc1)[C@H](C)CN([C@H](C)CO)S2(=O)=O	inactive
Cc1noc(C)c1S(=O)(=O)Nc1ccc2c(c1)C(=O)N([C@@H](C)CO)C[C@@H](C)[C@H](CN(C)Cc1ccc(C(F)(F)F)cc1)OCCCC[C@@H](C)O2	inactive
COc1ccc(NC(=O)Nc2ccc3c(c2)[C@@H]2C[C@H](CC(=O)N4CCN(C)CC4)O[C@H](CO)[C@@H]2O3)cc1	inactive
C[C@H](CO)N1C[C@H](C)[C@@H](CN(C)C(=O)Nc2cccc3ccccc23)OCCCC[C@H](C)Oc2ccc(NC(=O)c3ccncc3)cc2C1=O	inactive

Compound	cytotoxicity call
Cc1noc(C2CNC2)n1	inactive
Cc1ccc(S(=O)(=O)N(C)C[C@@H]2OCCCC[C@@H](C)Oc3ccc(NS(=O)(=O)c4ccc(F)cc4)cc3C(=O)N([C@@H](C)CO)C[C@@H]2C)cc1	inactive
C[C@@H]1CCCCO[C@@H](CN(C)C(=O)Nc2ccccc2)[C@@H](C)CN([C@@H](C)CO)C(=O)c2cc(NC(=O)CCC(F)(F)F)ccc2O1	inactive
C[C@H]1CN([C@@H](C)CO)S(=O)(=O)c2ccc(-c3ccc(C(=O)N(C)C)cc3)cc2O[C@@H]1CN(C)C(=O)Cc1ccccn1	inactive
Cc1noc(C)c1S(=O)(=O)Nc1ccc2c(c1)C(=O)N([C@H](C)CO)C[C@H](C)[C@H](CN(C)C(=O)Nc1ccc(F)cc1)OCCCC[C@H](C)O2	inactive
C[C@H](CO)N1C[C@H](C)[C@@H](CN(C)Cc2ccccc2)Oc2cc(C#CC(C)(C)O)ccc2S1(=O)=O	inactive
COc1ccc2c3c([nH]c2c1)[C@H](CO)N(Cc1ccc(cc1)Cl)C[C@]13CCN(CCc2ccccc2)CC1	active
OCc1cc(O)c2c(O)c3c(O)cccc3c(O[C@@H]3O[C@H](CO)[C@H](O)[C@@H](O)[C@H]3O)c2c1	inactive
CN(C)C(=O)C[C@@H]1CC[C@@H](NC(=O)C2CCOCC2)[C@H](CO)O1	inactive
O=C1CC[C@H](C(=O)N2CCCCC2)N1	inactive
Cc1noc(C)c1NC(=O)Nc1cccc2c1O[C@@H](CN(C)S(=O)(=O)c1ccccc1)[C@@H](C)CN([C@@H](C)CO)C2=O	inactive
C[C@@H]1CN([C@@H](C)CO)C(=O)c2cccc(NC(=O)c3ccc(-c4nccs4)cc3)c2O[C@H]1CN(C)C(=O)Nc1ccccc1	inactive
COc1ccc(CN2C[C@@H](C)[C@H](OC)CN(C)C(=O)c3cc(NC(=O)c4nc5ccccc5s4)ccc3OC[C@H]2C)cc1	inactive
COc1ccc(S(=O)(=O)Nc2cccc3c2O[C@H](CN(C)C(=O)NC(C)C)[C@H](C)CN([C@@H](C)CO)C3=O)cc1	inactive
C[C@H]1CN([C@@H](C)CO)C(=O)c2cc(NC(=O)CCCN(C)C)ccc2O[C@@H]1CN(C)S(=O)(=O)c1ccc(Cl)cc1	inactive
O=C(C[C@H]1CC[C@@H]2[C@H](COC[C@@H](O)CN2C(=O)Nc2ccc(F)cc2)O1)NCCCN1CCOCC1	inactive
CNC[C@@H]1Oc2c(NS(=O)(=O)c3cn(C)cn3)cccc2C(=O)N([C@H](C)CO)C[C@@H]1C	inactive
C[C@H](CO)N1C[C@H](C)[C@@H](CN(C)Cc2ccc(C(=O)O)cc2)Oc2ccc(NS(=O)(=O)c3cn(C)cn3)cc2CC1=O	inactive
Clc1ccc(-c2onc3cc(-c4ccccc4)ccc23)cc1	active
